From PubChem BioAssay AID1159580 (chemical genetic matrix, 2015)
“And” between values parts separate entries of the source, which are not always exact repeats. Identical values can stand only once. About 2,000 (36%) of roughly 5,500 compounds were called active. Inconclusive results (about 18%) are left out. Rule as the data show it: active = normalized growth mostly below about 0.91 (no sharp cut-off); inconclusive = no clear call, values can overlap the other calls; inactive = mostly above about 0.92. The list shows a part of the results.

Experiment: chemical genetic growth profiling, strain panel (AID 1159580);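 also: tested at 20 µM; growth read once vehicle control cultures reached saturation at 30 °C; 1 = growth at the plate median or of vehicle wells; lower values mean less growth of the strain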
Conditions: S. cerevisiae deletion strains, growth OD

Measured: normalized growth

O=C(O)c1cc2ccccc2[nH]1
inactive: locus YAL013W, strain DEP1, hits give low values 1.01 | locus YAL021C, strain ccr4, hits give low values 0.969 | locus YAL026C, strain drs2, hits give low values 0.99 | locus YAL030W, strain snc1, hits give low values 1 | locus YBL061C, strain skt5, hits give low values 0.996 | locus YBR009C, strain hhf1, hits give low values 0.996 | locus YBR021W, strain FUR4, hits give low values 0.98 | locus YBR023C, strain chs3, hits give low values 0.994 | locus YBR171W, strain sec66, hits give low values 0.982 | locus YBR229C, strain ROT2, hits give low values 1 | locus YBR231C, strain swc5, hits give low values 0.994 | locus YBR279W, strain paf1, hits give low values 0.991 | locus YCL011C, strain gbp2, hits give low values 0.98 | locus YCL016C, strain dcc1, hits give low values 0.998 | locus YCL029C, strain bik1, hits give low values 1.01 | locus YCL061C, strain MRC1, hits give low values 0.973 | locus YCL069W, strain vba3, hits give low values 0.984 | locus YCR088W, strain abp1, hits give low values 0.98 | locus YDL005C, strain med2, hits give low values 0.982 | locus YDL035C, strain GPR1, hits give low values 1.01 | locus YDL040C, strain nat1, hits give low values 0.995 | locus YDL074C, strain BRE1, hits give low values 1.01 | locus YDL101C, strain DUN1, hits give low values 1.02 | locus YDL134C, strain PPH21, hits give low values 1.01 | locus YDL185W, strain tfp1, hits give low values 1.01 | locus YDL192W, strain arf1, hits give low values 1.02 | locus YDR001C, strain nth1, hits give low values 0.977 | locus YDR069C, strain doa4, hits give low values 1 | locus YDR101C, strain arx1, hits give low values 1.02 | locus YDR137W, strain rgp1, hits give low values 0.938 | locus YDR150W, strain NUM1, hits give low values 1.01 | locus YDR159W, strain sac3, hits give low values 0.982 | locus YDR162C, strain NBP2, hits give low values 1.04 | locus YDR195W, strain ref2 0.978 | locus YDR297W, strain sur2, hits give low values 0.981 | locus YDR318W, strain mcm21, hits give low values 1.01 | locus YDR334W, strain swr1, hits give low values 0.958 | locus YDR335W, strain msn5, hits give low values 0.987 | locus YDR388W, hits give low values 1.01 | locus YDR392W, strain spt3, hits give low values 0.947 | locus YDR502C, strain sam2, hits give low values 1.01 | locus YEL003W, strain gim4, hits give low values 0.978 | locus YEL037C, strain rad23, hits give low values 0.982 | locus YEL061C, strain CIN8 (second series), hits give low values 0.981 | locus YEL061C, strain CIN8, hits give low values 1 | locus YER015W, strain faa2, hits give low values 0.989 | locus YER016W, strain bim1, hits give low values 1 | locus YER110C, hits give low values 1.02 | locus YER111C, strain swi4, hits give low values 0.997 | locus YER155C, strain BEM2 (second series), hits give low values 1.01 | locus YER155C, strain BEM2, hits give low values 0.992 | locus YER167W, strain BCK2, hits give low values 1.01 | locus YFR010W, strain ubp6, hits give low values 0.968 | locus YGL078C, strain dbp3, hits give low values 0.995 | locus YGL086W, strain mad1, hits give low values 1.02 | locus YGL167C, strain pmr1, hits give low values 0.993 | locus YGL173C, strain kem1, hits give low values 0.975 | locus YGL227W, strain vid30, hits give low values 0.982 | locus YGL240W, strain doc1, hits give low values 1 | locus YGL248W, strain PDE1, hits give low values 1 | locus YGL253W, strain hxk2, hits give low values 0.987 | locus YGR078C, strain PAC10, hits give low values 0.99 | locus YGR135W, strain pre9, hits give low values 1.01 | locus YGR229C, strain SMI1, hits give low values 0.999 | locus YGR252W, strain gcn5, hits give low values 0.984 | locus YHR013C, strain ard1, hits give low values 1 | locus YHR027C, strain rpn1, hits give low values 1.02 | locus YHR030C, strain SLT2, hits give low values 1.01 and 1.03 | locus YHR079C, strain IRE1 (second series), hits give low values 1.01 | locus YHR079C, strain IRE1, hits give low values 1 | locus YHR094C, strain hxt1, hits give low values 1.02 | locus YHR129C, strain ARP1, hits give low values 1.01 | locus YHR142W, strain chs7, hits give low values 0.928 | locus YHR200W, strain rpn10, hits give low values 1.02 | locus YIL066C, strain RNR3, hits give low values 1.02 | locus YIL073C, strain SPO22, hits give low values 1.07 | locus YIL125W, strain kgd1, hits give low values 0.995 | locus YIR030C, strain dcg1, hits give low values 1.01 | locus YJL092W, strain hpr5, hits give low values 0.97 | locus YJL095W, strain BCK1 (second series), hits give low values 1 | locus YJL095W, strain BCK1, hits give low values 1.01 | locus YJL115W, strain asf1, hits give low values 0.975 | locus YJL129C, strain trk1, hits give low values 0.971 | locus YJL134W, strain LCB3, hits give low values 1.01 | locus YJL154C, strain vps35, hits give low values 0.966 | locus YJL164C, strain tpk1, hits give low values 1 | locus YJL166W, strain qcr8, hits give low values 1 | locus YJL168C, strain set2, hits give low values 1.02 | locus YJL187C, strain SWE1 (second series), hits give low values 1.01 | locus YJL187C, strain SWE1, hits give low values 0.988 | locus YJR043C, strain POL32, hits give low values 0.99 | locus YJR066W, strain TOR1, hits give low values 0.935
